In PubChem BioAssay (Tox21):
Values joined by “and” are separate entries in the source; they are usually repeats but may differ in a detail not shown here. Equal entries are not always repeated. Results filed as inconclusive are left out. A call without a number means that no potency is given here. Some compounds were tested as several samples or in several runs, with calls that do not always agree. Active and inactive are the calls of the source. Unless noted, calls follow the shape of the dose curve; as a rule, active = well fitted curve in the direction sought with a large enough effect in the repeat runs; inconclusive = weak or mixed curves; inactive = no such curve, though single readings can be large; an effect the other way counts as inactive or inconclusive.

Legend:
[1] = molecular target: Progesterone receptor (Homo sapiens) (UniProt P06401); test: qHTS assay to identify small molecule agonists of the progesterone receptor (PR) signaling pathway (AID 1346784; calls by dose curve; also: nearly all actives have a fitted effect of over 30% in size; also: potency is read from the fitted curve at half-maximal effect)
Progesterone receptor (Homo sapiens), sequence (P06401 whole entry, looked up): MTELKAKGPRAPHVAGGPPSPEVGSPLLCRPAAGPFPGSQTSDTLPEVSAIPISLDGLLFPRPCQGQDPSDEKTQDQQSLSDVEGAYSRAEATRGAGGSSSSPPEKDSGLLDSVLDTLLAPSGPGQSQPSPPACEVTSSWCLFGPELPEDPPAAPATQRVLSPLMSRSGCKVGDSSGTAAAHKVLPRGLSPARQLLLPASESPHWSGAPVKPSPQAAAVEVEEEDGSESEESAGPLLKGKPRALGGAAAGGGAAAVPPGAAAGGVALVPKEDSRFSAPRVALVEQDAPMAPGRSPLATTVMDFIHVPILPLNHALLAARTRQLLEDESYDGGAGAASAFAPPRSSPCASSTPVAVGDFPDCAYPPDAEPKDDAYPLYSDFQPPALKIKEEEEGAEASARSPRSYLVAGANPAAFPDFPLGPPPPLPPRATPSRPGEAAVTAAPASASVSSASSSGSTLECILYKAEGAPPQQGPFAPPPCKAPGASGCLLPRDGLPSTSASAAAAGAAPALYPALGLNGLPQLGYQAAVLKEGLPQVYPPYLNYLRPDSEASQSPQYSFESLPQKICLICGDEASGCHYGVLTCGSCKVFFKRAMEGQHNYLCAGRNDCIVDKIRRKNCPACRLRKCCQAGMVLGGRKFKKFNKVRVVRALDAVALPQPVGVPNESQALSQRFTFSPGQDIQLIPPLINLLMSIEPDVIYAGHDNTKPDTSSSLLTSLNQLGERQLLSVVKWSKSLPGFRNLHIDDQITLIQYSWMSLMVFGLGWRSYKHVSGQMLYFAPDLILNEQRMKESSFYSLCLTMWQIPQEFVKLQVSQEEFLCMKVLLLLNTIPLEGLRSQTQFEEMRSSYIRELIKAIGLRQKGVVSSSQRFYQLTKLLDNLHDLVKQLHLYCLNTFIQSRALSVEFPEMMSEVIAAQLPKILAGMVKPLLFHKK
Procedure, shortened: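 Compounds were tested for PR agonism in HEK 293T cells bearing a beta-lactamase gene under UAS control. Treatment lasted 16 hr at 37C; signal came from fluorescence of a FRET substrate.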

[2] = qHTS assay to identify small molecule antagonists of the progesterone receptor (PR) signaling pathway - cell viability counter screen (AID 1346798); also: nearly all actives have a fitted effect of over 50% in size; also: potency is read from the fitted curve at half-maximal effect; as to activity change, negative = cytotoxicity: series mostly up to about 92 µM
Procedure, shortened: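 Following a 4 hr attachment, PR-UAS-bla HEK293T cells in charcoal-stripped FBS medium were exposed to compounds with R5020 for 16 hr; CellTiter-Glo was added and luminescence read after 30 min at room temperature.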

[3] = qHTS assay to identify small molecule agonists of the progesterone receptor (PR) signaling pathway - cell viability counter screen (AID 1346799; calls by dose curve; also: nearly all actives have a fitted effect of over 45% in size; also: potency is read from the fitted curve at half-maximal effect)
Procedure, shortened: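 Here, 3,000 PR-UAS-bla HEK293T cells per well were treated with compounds for 16 hr after a 6 hr preincubation at 37C and 5% CO2; cell viability is the CellTiter-Glo luminescence signal.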

[4] = qHTS assay to identify small molecule antagonists of the TGF-beta/Smad signaling pathway - cell viability counter screen (AID 1346824); also: nearly all actives have a fitted effect of over 50% in size
Procedure, shortened: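 SBE-bla HEK 293T cells, incubated overnight, then compound plus 0.25 ng/mL TGF-beta1 (stock added) for 5 hr at 37 C. Viability was read in the same wells by CellTiter-Glo luminescence after 30 min at room temperature.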

[5] = qHTS assay to identify small molecule agonists of the TGF-beta/Smad signaling pathway - cell viability counter screen (AID 1346829); also: top concentration of the series differs between compounds; nearly all actives have a fitted effect of over 45% in size
Procedure, shortened: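 In parallel with the Smad reporter read, viability of HEK 293T cells stably carrying SBE-bla is quantified by ATP luminescence following 5 hr compound treatment.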

[6] = qHTS assay to identify small molecule agonists of the TGF-beta/Smad signaling pathway (AID 1346859; active = well fitted activation curve with a large enough effect in the signal ratio in the repeat runs, not every such curve was filed as active; the % refers to the signal ratio; also: series mostly up to about 77 µM)
Procedure, shortened: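 Each well held 4,000 SBE-bla HEK 293T cells incubated overnight before compound addition; 5 hr later the cleavable FRET substrate went on for 2 hr at room temperature, and fluorescence was read at two emissions.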

[7] = molecular target: Thyrotropin-releasing hormone receptor (Homo sapiens) (UniProt P34981); test: qHTS assay to identify small molecule antagonists of the thyrotropin-releasing hormone receptor (TRHR) signaling pathway (AID 1346877; active = well fitted inhibition curve with a large enough effect in the repeat runs, not every such curve was filed as active; also: series mostly up to about 51 µM)
Thyrotropin-releasing hormone receptor (Homo sapiens), sequence (P34981 whole entry, looked up): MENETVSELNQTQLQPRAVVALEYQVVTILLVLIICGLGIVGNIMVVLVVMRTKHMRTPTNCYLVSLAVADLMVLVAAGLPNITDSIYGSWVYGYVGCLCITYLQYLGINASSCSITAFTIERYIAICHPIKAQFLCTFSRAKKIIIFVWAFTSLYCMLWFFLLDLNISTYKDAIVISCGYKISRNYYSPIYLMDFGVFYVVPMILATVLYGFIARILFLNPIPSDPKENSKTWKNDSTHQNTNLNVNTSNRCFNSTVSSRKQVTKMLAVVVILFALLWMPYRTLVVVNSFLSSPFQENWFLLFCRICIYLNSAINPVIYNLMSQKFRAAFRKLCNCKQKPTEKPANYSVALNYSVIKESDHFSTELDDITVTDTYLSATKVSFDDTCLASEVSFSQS
Procedure, shortened: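 HEK293/TRHR cells, 18 h, 37 °C; Ca2+ dye 2 h; cpd 5 min RT; TRH 1 nM final; fluorescence read 3 min, 1 s intervals; 15 concs, triplicate.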

[8] = molecular target: Thyrotropin-releasing hormone receptor (Homo sapiens) (UniProt P34981); test: qHTS assay to identify small molecule agonists of the thyrotropin-releasing hormone receptor (TRHR) signaling pathway (AID 1346891; calls by dose curve; also: series mostly up to about 58 µM)
Procedure, shortened: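 Screening of agonists relied on calcium signalling in HEK293 cells expressing human TRHR: dye loading 2 h at 37 °C preceded compound addition and a 3-min fluorescence time course.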

[9] = Human pregnane X receptor (PXR) small molecule agonists, qHTS cell viability counter screen (AID 1346977); also: nearly all actives have a fitted effect of over 50% in size; also: potency is read from the fitted curve at half-maximal effect
Procedure, shortened: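 Tox21 qHTS format; PXR-Luc HepG2, 2,000/well, charcoal-stripped FBS 5%. Cpd exposure 24hr. Read: CellTiter-Fluor fluorescence, multiplexed with luciferase.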

[10] = Caspase-3/7 induction in HepG2 cells by small molecules, qHTS assay (AID 1346978); also: nearly all actives have a fitted effect of over 15% in size; also: potency is read from the fitted curve at half-maximal effect
Procedure, shortened: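 Wild-type HepG2 cells, 2,000/well, settled 5 hr at 37 C and 5% CO2, then compound-treated for 17 hr; caspase-3/7 activity read by luminescent Caspase-Glo 3/7 after 30 min at room temperature.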

[11] = Caspase-3/7 induction in CHO-K1 cells by small molecules, qHTS cell viability counter screen (AID 1346979); also: nearly all actives have a fitted effect of over 35% in size; also: potency is read from the fitted curve at half-maximal effect
Procedure, shortened: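 CellTiter-Fluor viability check, qHTS format: wild-type CHO-K1, 16hr compound treatment, 1hr reagent incubation, fluorescence read.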

[12] = Caspase-3/7 induction in CHO-K1 cells by small molecules, qHTS assay (AID 1346980); also: nearly all actives have a fitted effect of over 15% in size; also: potency is read from the fitted curve at half-maximal effect
Procedure, shortened: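 Wild-type CHO-K1 cells exposed to compounds for 17hr at 37 C, 5% CO2. Caspase-3/7 activity then measured by Caspase-Glo 3/7 luminescence after 30min at room temperature.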

[13] = Caspase-3/7 induction in HepG2 cells by small molecules, qHTS cell viability counter screen (AID 1346981); also: nearly all actives have a fitted effect of over 30% in size; also: potency is read from the fitted curve at half-maximal effect; as to activity change, negative = cytotoxicity: series mostly up to about 92 µM
Procedure, shortened: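 Fluorescence read-out of live-cell protease activity (CellTiter-Fluor) after 1 hr with reagent. This was measured in the same wells as the caspase-3/7 luminescence, on HepG2 cells exposed to DMSO-dissolved compounds for 16 hr at 37 C.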

[14] = molecular target: Nuclear receptor subfamily 1 group I member 2 (Homo sapiens) (UniProt O75469); test: Human pregnane X receptor (PXR) small molecule agonists, qHTS assay (AID 1346982); also: nearly all actives have a fitted effect of over 35% in size; also: potency is read from the fitted curve at half-maximal effect
Nuclear receptor subfamily 1 group I member 2 (Homo sapiens), sequence (O75469 whole entry, looked up): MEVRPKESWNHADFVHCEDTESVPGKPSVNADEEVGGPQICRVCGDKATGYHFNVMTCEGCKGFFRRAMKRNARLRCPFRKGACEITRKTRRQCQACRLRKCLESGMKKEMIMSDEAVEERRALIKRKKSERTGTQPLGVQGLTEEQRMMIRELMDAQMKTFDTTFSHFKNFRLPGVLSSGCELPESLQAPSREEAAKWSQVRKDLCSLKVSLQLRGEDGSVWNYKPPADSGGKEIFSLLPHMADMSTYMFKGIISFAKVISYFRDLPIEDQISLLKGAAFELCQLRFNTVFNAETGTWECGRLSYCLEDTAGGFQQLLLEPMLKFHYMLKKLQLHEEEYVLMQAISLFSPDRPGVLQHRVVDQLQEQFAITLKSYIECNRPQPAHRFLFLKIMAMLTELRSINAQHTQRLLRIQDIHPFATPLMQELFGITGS
Procedure, shortened: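 HepG2 PXR-Luc reporter line, 5% charcoal-stripped FBS; 5 hr pre-incubation, compound (DMSO) 24 hr at 37 C/5% CO2; ONE-Glo 30 min RT; luminescence read-out.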

[15] = molecular target: Nuclear receptor subfamily 1 group I member 2 (Rattus norvegicus) (UniProt Q9R1A7); test: Rat pregnane X receptor (rPXR) activation by small molecules, qHTS assay (AID 1346983); conditions: rPXR luciferase reporter cells, One-Glo luminescence, 24 h; stronger effect = higher value; also: nearly all actives have a fitted effect of over 20% in size
Nuclear receptor subfamily 1 group I member 2 (Rattus norvegicus), sequence (Q9R1A7 whole entry, looked up): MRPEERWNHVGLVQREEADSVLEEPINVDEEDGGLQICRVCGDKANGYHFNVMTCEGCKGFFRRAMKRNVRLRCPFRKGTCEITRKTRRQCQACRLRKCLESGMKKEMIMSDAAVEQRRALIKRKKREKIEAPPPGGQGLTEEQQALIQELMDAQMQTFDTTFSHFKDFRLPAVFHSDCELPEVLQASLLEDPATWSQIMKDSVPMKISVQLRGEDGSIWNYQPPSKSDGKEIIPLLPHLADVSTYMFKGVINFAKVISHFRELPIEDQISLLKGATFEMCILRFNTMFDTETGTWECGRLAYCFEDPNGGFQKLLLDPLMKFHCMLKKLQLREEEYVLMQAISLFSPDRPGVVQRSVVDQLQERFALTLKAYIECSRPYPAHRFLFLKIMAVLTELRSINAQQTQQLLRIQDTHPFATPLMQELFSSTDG
Procedure, shortened: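 Cell-based rPXR activation assay: rPXR cells, 2,000 per well, rested 5hr at 37 C, then exposed to compounds in DMSO for 24 hr at 37 C. Luciferase activity read by One-Glo luminescence after 30 min at room temperature.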

[16] = molecular target: Nuclear receptor subfamily 1 group I member 2 (Homo sapiens) (UniProt O75469); test: CYP3A4 induction through human pregnane X receptor (PXR) by small molecules, qHTS assay (AID 1346984); also: nearly all actives have a fitted effect of over 40% in size; also: potency is read from the fitted curve at half-maximal effect
Procedure, shortened: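 HepG2-derived DPX-2 line carrying PXR plus a CYP3A4-promoter luciferase reporter; cells plated 5 hr, compound-exposed 24 hr at 37C. CYP3A4 activity probed with 3uM (final) Luciferin-IPA for 3hr, then luciferase read after One-Glo.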

[17] = molecular target: Nuclear receptor subfamily 1 group I member 2 (Homo sapiens) (UniProt O75469); test: Human pregnane X receptor (PXR) activation by small molecules, qHTS assay (AID 1346985); also: nearly all actives have a fitted effect of over 40% in size
Procedure, shortened: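 DPX-2 cells (HepG2 co-transfected with a PXR response element and a CYP3A4-promoter luciferase construct) were seeded at 2,000 per well, rested 5 hr at 37C, then exposed to DMSO-dissolved compounds for 24 hr. Activation was read as luciferase luminescence.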

[18] = molecular target: Cytochrome P450 2D6 (Homo sapiens) (UniProt P10635); test: Cytochrome P450 Family 2 Subfamily D Member 6 (CYP2D6) small molecule antagonists: luciferase reporter qHTS assay (AID 1671196); also: nearly all actives have a fitted effect of over 50% in size; also: potency is read from the fitted curve at half-maximal effect; as to activity change, negative = inhibition: series mostly up to about 120 µM
Cytochrome P450 2D6 (Homo sapiens), sequence (P10635 whole entry, looked up): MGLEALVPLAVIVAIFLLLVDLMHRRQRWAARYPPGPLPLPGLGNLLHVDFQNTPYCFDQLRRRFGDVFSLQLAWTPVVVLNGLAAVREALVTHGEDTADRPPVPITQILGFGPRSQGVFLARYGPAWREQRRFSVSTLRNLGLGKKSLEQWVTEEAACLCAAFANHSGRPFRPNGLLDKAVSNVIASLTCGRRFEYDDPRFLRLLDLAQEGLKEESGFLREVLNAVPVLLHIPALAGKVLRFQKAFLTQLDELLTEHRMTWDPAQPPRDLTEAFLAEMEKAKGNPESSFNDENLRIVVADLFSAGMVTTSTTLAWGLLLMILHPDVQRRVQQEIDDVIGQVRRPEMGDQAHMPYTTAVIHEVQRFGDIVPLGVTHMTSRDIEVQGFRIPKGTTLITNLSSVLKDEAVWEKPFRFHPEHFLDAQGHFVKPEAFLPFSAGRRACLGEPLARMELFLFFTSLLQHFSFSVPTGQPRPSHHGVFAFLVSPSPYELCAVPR
Procedure, shortened: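 Luminogenic proluciferin substrate, CYP2D6 enzyme; 10 min RT preincubation with compound, NADPH regeneration system added, 1 h RT. Stop/detection reagent, 20 min RT, luminescence read (RLU). Signal proportional to CYP activity.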

[19] = molecular target: Progesterone receptor (Homo sapiens) (UniProt P06401); test: qHTS assay to identify small molecule antagonists of the progesterone receptor (PR) signaling pathway (AID 1346795; active = well fitted inhibition curve with a large enough effect in the signal ratio in the repeat runs, not every such curve was filed as active; the % refers to the signal ratio)
Procedure, shortened: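 In HEK293T cells bearing the PR-UAS-bla reporter, compound effects on promegestone-driven (1 nM) beta-lactamase expression are assessed after 16 hr using a fluorescent FRET substrate incubated 2 hr at room temperature.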

In the case of `CCCNC(C)C(=O)Nc1ccccc1C` (centres undefined), the Potency [1] is reported as “inactive”, the Potency [2] is reported as “inactive” and the Potency [3] is reported as “inactive”. For the same compound, the Potency [4] was “inactive”, the Potency [5] was “inactive” and the outcome [6] was “inactive”. For the same compound, the Potency [7] was “inactive”, the Potency [8] was “inactive” and the Potency [9] was “inactive”. The Potency [10] was “inactive”, the Potency [11] was “inactive” and the Potency [12] was “inactive”. The Potency [13] was “inactive”, the Potency [14] was “inactive” and the max activation [15] was -2.15% (inactive). The Potency [16] was “inactive”, the Potency [17] was “inactive” and the Potency [18] was 27.5 µM (active).

In the case of `O=C(O)c1cccc(C(=O)O)c1`, the Potency [1] is reported as “inactive”, the Potency [2] is reported as “inactive” and the Potency [3] is reported as “inactive”. The Potency [4] was “inactive”, the Potency [5] was “inactive” and the outcome [6] was “inactive”. The Potency [7] was “inactive”, the Potency [8] was “inactive” and the Potency [9] was “inactive”. The Potency [10] was “inactive”, the Potency [11] was “inactive” and the Potency [12] was “inactive”. The Potency [13] was “inactive”, the Potency [14] was “inactive” and the Potency [18] was “inactive”.

For `N[C@@H]1CONC1=O`, the Potency [1] was “inactive”, the Potency [19] was “inactive” and the Potency [3] was “inactive”. For the same compound, the Potency [4] was “inactive”, the Potency [5] was “inactive” and the Potency [9] was “inactive”. For the same compound, the Potency [11] was “inactive”, the Potency [13] was “inactive” and the Potency [14] was “inactive”. The max activation [15] was -2.48% (inactive), the Potency [16] was “inactive” and the Potency [17] was “inactive”. The Potency [18] was “inactive”.

With `BrC1CCC(Br)C(Br)CCC(Br)C(Br)CCC1Br` (centres undefined) the Potency [1] was “inactive”, the Potency [2] was 54.3 µM (active) and 51.7 µM (active) and the Potency [3] was 30.5 µM (active) and 41.1 µM (active). For the same compound, the Potency [4] was “inactive”, the Potency [10] was “inactive” and the Potency [11] was 48.4 µM (active). The Potency [12] was 60.9 µM (active), the Potency [13] was “inactive” and the Potency [14] was 54.3 µM (active) and 46.1 µM (active). For the same compound, the Potency [18] was “inactive”.

For `CCC(C)(C)C(=O)O[C@H]1C[C@@H](C)C=C2C=C[C@H](C)[C@H](CC[C@@H]3C[C@@H](O)CC(=O)O3)[C@H]21`, the Potency [1] was “inactive”, the Potency [2] was “inactive” and the Potency [4] was “inactive”. The Potency [5] was “inactive”, the outcome [6] was “inactive” and the Potency [7] was “inactive”. The Potency [8] was “inactive”, the Potency [10] was “inactive” and the Potency [11] was “inactive”.

In the case of `Cc1ccc(-c2cc(C(F)(F)F)nn2-c2ccc(S(N)(=O)=O)cc2)cc1`, the Potency [1] is reported as “inactive”, the Potency [2] is reported as “inactive” and the Potency [3] is reported as 76.6 µM (active) and inactive. The Potency [4] was “inactive”, the Potency [5] was “inactive” and the outcome [6] was “inactive”. For the same compound, the Potency [7] was “inactive”, the Potency [8] was “inactive” and the Potency [9] was 60.9 µM (active) and inactive. For the same compound, the Potency [10] was 54.3 µM (active), the Potency [11] was 48.4 µM (active) and 61.1 µM (active) and the Potency [13] was 60.9 µM (active) and 61.1 µM (active) and inactive. For the same compound, the Potency [14] was 10.8 µM (active) and 5.45 µM (active) and 13.3 µM (active), the max activation [15] was 0.916% (inactive) and the Potency [16] was 14.1 µM (active). The Potency [18] was 998 nM (active) and 35.6 µM (active) and 15.5 µM (active).

With `CCCCCCCCCCCCCCCCCl` the Potency [1] was 3.84 µM (active), the activity change, negative = inhibition [19] was 4.71% [at 18.9 µM] (inactive) and the viability change, negative = cytotoxic [4] was 1.48% [at 15.8 µM] (inactive). The activity change, negative = cytotoxicity [5] was 1.73% [at 15.8 µM] (inactive), the activity, negative = inhibition [7] was 3.5% [at 10.5 µM] (inactive) and the activation [8] was -0.271% [at 11.8 µM] (inactive). For the same compound, the activity change, negative = cytotoxicity [9] was 0.261% [at 19 µM] (inactive), the caspase activation [10] was -0.588% [at 19 µM] (inactive) and the activity change, negative = cytotoxicity [11] was -2.27% [at 19 µM] (inactive). For the same compound, the caspase-3/7 activation [12] was -1.24% [at 19 µM] (inactive), the activity change, negative = cytotoxicity [13] was -0.832% [at 19 µM] (inactive) and the activation [14] was -2.47% [at 19 µM] (inactive). For the same compound, the activity change, negative = inhibition [18] was 0.322% [at 23.6 µM] (inactive).
